These results are taken from PubChem BioAssay.

Experiment [1] can be described thus: rapamycin-like changes in RPL19A-GFP expression – cell-based, S. cerevisiae, multiplex flow cytometry, primary screen (AID 1862; in the data active means percent of DMSO control GFP below about 86%;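 further: lower values mimic rapamycin by blocking the RPL19A rise seen in DMSO cells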). The note with it: S. cerevisiae RPL19A-GFP strain, flow cytometry fluorescence, 3 h; at 10 µM; stronger effect = lower value. (In general: In flow cytometry, cells or beads pass a laser one at a time.)
A short description of experiment [2]: TOR pathway GLN3 branch reporter MEP2-GFP changes – S. cerevisiae, multiplex flow cytometry, primary screen (AID 1867;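 active means GFP response, as percent of the DMSO control, above the screen-wide mean plus 3 SD, about 139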;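 further: median GFP channel fluorescence of barcode-gated MEP2-GFP cells measured by flow cytometry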). The note with it: S. cerevisiae MEP2-GFP strain, 3 h, at 10 µM, stronger effect = higher value, 100% means same as DMSO wells.
The nature of experiment [3]: TOR pathway RTG branch CIT2 reporter changes – S. cerevisiae, GFP fusion, multiplex flow cytometry, primary screen (AID 1870;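 active means percent response above a set limit, the screen-wide mean plus 3 SD, cut at about 130% in these data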;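 further: barcoded CIT2-GFP strain pooled with four other GFP strains with rapamycin as positive control; median GFP fluorescence per well over plate mean of DMSO wells so 100% = DMSO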). The note with it: S. cerevisiae CIT2-GFP expression, 3 h, at 10 µM, stronger effect = higher value.
The nature of experiment [4]: TOR pathway LAP4-GFP level changes – S. cerevisiae, multiplex flow cytometry, primary screen (AID 1873;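 active means GFP signal, as percent of the solvent control, above the screen mean plus 3 SD, about 149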). The note with it: S. cerevisiae LAP4-GFP expression, 3 h, at 10 µM, stronger effect = higher value.
Experiment [5] is described as follows: yeast AGP1-GFP level changes, GLN3 branch – cell-based, multiplex flow cytometry, S. cerevisiae, primary screen (AID 1887;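 active means GFP signal above the screen-wide mean plus 3 SD, that is over about 124.5% of the solvent control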;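 further: AGP1-GFP fusion strain of S. cerevisiae within a five-strain barcoded multiplex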). To be noted: 3 h, at 10 µM, stronger effect = higher value.
The nature of experiment [6]: reduced mouse 2C T cell binding to pMHC/ICAM-1 vesicles – MLPCN validation set, flow cytometry, LFA-1/ICAM-1 modulator project, pilot screen (AID 2523;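 active means response below a set limit, under 55% cells CD8-positive and vesicle-bound, and CD8 cells' 90th-percentile brightness under 279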;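 on vesicle binding response: mean PE anti-B7-1 fluorescence of CD8+ cells relative to row control; 100% = QL9-loaded vesicles with DMSO vehicle in the same plate row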). To be noted: 2C mouse CD8+ T cells, at 7 µM, stronger effect = lower value; double positive events: measured here: CD8+/vesicle+ event percentage.
Experiment [7] has as its target Integrin beta-1 (Homo sapiens) + Integrin alpha-4 (Homo sapiens) (UniProt P13612+P05556). The experiment is described as follows: alpha4beta1 integrin LIBS antibody binding reduction – U937 cells, HUTS-21 mAb, flow cytometry, validation set, VLA-4 allosteric modulator project, pilot screen (AID 2674;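 active means inhibition above 50%, about 3 SD of the validation set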;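 further: antibody binding induced by the VLA-4 ligand LDV present at three times its Kd; 0% = LDV ligand with antibody and no compound and 100% = antibody without LDV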). The note with it: HUTS-21 LIBS mAb binding, at 6.7 µM, stronger effect = higher value, binding induced by LDV ligand.

Experiment [8] in a line: calorie-restriction mimetic ROS inhibitors, yeast – validation compound set, pilot screen (AID 2706;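 active means superoxide response below 65% of plate, a cut near 3 SD across the whole screen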;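 further: yeast exposed to compound for one week at 30 degrees C before staining; 100% = mean of all compound wells on the same plate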). The note with it: S. cerevisiae aging, superoxide DHE fluorescence; at 10 µM, stronger effect = lower value.
Experiment [9] has as its target Beta-adrenergic receptor kinase 1 (Homo sapiens) (UniProt P25098). The experiment is described as follows: GRK2 binders displacing RNA aptamer, biochemical, validation, human GRK2, bead flow cytometry (AID 488806;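 active means aptamer binding inhibition above 30%, about 3 SD of noise from non-fluorescent compounds; inactive means inhibition at or below 30%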). The note with it: bead-bound GRK2, FAM-aptamer displacement, at 10 µM, stronger effect = higher value.
Experiment [10] deals with AP-2 complex subunit beta (Homo sapiens) (UniProt P63010). In words: beta-arrestin/AP2 interaction blockers – biochemical, validation set, GST-AP2 beads, flow cytometry, pilot screen (AID 504541;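 active means inhibition above 54%, about 3 SD of non-fluorescent compounds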;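 further: AP2 carries R879A mutation and is captured from E. coli lysate; bead-bound FITC arrestin peptide fluorescence measuring arrestin peptide binding to AP2; 0% = DMSO wells and 100% = excess unlabeled arrestin peptide control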). To be noted: FITC arrestin peptide, at 10 µM, stronger effect = higher value, AP2 beta2 appendage fragment, R879A mutant.
Chain of AP-2 complex subunit beta (Homo sapiens) (P63010 whole entry, looked up, the tested form may be a part, one chain of several): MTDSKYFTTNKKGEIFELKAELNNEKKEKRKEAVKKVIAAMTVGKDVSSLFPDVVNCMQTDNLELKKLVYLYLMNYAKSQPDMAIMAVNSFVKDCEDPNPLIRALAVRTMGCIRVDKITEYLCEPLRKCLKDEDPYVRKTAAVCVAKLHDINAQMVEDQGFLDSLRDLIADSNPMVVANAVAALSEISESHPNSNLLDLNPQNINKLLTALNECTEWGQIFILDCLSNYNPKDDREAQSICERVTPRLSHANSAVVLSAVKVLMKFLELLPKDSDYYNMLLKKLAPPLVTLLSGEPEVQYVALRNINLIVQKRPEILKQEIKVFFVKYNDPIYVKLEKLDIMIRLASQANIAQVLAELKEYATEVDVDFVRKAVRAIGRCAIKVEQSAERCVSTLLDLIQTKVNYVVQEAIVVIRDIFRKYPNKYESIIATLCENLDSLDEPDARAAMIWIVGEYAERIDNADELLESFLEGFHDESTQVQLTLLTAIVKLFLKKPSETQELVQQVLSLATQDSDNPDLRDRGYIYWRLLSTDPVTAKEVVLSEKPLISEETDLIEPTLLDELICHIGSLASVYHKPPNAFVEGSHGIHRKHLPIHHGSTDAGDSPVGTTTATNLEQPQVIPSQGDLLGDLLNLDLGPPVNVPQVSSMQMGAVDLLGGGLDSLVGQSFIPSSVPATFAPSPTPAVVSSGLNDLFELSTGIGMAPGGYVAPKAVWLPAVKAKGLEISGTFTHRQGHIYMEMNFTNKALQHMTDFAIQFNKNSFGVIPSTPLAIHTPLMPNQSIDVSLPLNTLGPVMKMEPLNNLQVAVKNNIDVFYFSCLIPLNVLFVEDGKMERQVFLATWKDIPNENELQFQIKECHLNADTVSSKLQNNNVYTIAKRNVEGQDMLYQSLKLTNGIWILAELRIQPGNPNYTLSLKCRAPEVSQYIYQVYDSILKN
Experiment [11] in a line: cytosolic pH regulators acting via V-ATPase – S. cerevisiae, pHLuorin, HTS validation (AID 504600; in the data active means response above about 15%;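 further: plate controls were DMSO for no effect and reference compound for full effect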). The note with it: V-ATPase proton transport, at 10 µM, stronger effect = higher value.
Experiment [12] deals with anti-desmoglein-3 scFv antibody binding to human DSG3. In words: blockers of pathogenic pemphigus antibody–desmoglein-3 binding – biochemical, validation compound set, bead-based, flow cytometry, pilot screen (AID 588368;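 active means binding below the plate cutoff, the plate median minus 3 SD, with a reading above zero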;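 further: signal is the median channel fluorescence of bead-bound GFP antibody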). The note with it: Protein G beads, DSG3-Fc, scFv-GFP binding, at 10 µM, stronger effect = lower value.
Experiment [13] can be described thus: Nile Red efflux blockade in pump-expressing yeast – validation compound set, multiplex, phenotypic, pilot screen (AID 588506;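 active means efflux inhibition above 0.42, the validation set average plus 4 SD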;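 further: Nile Red retained in cells so higher fluorescence means more efflux inhibition; 0 = negative control wells and 1 = enniatin B 25 µM full block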). The note with it: S. cerevisiae pump-expressing triplex, Nile Red efflux flow cytometry; at 10 µM; stronger effect = higher value; the pumps come from Candida albicans.
The target in experiment [14] is ATP-binding cassette sub-family B member 6 (Homo sapiens) (UniProt Q9NP58). In words: blockers of ABCB6-driven porphyrin uptake – K562-ABCB6 cells, flow cytometry, validation set, pilot screen (AID 588550;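 active means inhibition above the screen-wide mean plus 3 SD, about 51%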;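 further: 0% = DMSO wells and 100% = benzethonium chloride 70 µM positive control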). The note with it: K562-ABCB6 porphyrin accumulation, 1 h, at 10 µM, stronger effect = higher value.
Chain of ATP-binding cassette sub-family B member 6 (Homo sapiens) (Q9NP58 whole entry, looked up): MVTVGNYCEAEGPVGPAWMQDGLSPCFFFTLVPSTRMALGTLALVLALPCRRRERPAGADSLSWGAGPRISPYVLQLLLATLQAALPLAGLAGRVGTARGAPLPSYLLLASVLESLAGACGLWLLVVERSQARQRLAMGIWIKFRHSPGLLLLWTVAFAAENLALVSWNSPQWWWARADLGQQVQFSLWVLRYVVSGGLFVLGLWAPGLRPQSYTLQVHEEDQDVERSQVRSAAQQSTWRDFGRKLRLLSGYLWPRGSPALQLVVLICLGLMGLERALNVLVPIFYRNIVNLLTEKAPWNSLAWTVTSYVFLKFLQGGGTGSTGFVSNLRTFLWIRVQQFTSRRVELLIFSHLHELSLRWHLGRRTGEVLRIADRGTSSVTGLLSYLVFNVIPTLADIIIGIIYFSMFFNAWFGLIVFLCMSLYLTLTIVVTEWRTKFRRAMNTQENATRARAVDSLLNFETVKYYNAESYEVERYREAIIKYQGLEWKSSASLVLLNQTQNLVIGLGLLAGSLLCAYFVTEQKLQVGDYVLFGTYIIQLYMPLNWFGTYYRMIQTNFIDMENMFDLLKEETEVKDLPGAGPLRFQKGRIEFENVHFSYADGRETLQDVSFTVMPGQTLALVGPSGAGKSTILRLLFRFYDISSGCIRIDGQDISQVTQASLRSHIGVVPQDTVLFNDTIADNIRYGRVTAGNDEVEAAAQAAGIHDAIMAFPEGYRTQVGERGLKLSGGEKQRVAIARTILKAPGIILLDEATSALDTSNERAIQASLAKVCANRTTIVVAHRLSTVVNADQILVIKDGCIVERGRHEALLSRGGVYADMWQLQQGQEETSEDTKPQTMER
A short description of experiment [15]: AML differentiation inducers, ER-HoxA9 marrow cells – cell-based, GFP/MAC1 double positive, flow cytometry, validation set, primary screen (AID 588685).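 Further: compound exposure lasts four days before antibody staining and flow analysis; 0% = DMSO wells and 100% = 5 µM fulvestrant positive control.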 To be noted: stronger effect = higher value, normalized: vehicle 0, fulvestrant 100.

Molecules are shown by their SMILES. Results filed as inconclusive are left out. Calls of active or inactive are those of the source.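 How the source made its calls, unless noted: active means differentiation response of at least 50%, scaled between solvent and reference control, from cells with both markers; inactive means the rest.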

Chain of Beta-adrenergic receptor kinase 1 (Homo sapiens) (P25098 whole entry, looked up): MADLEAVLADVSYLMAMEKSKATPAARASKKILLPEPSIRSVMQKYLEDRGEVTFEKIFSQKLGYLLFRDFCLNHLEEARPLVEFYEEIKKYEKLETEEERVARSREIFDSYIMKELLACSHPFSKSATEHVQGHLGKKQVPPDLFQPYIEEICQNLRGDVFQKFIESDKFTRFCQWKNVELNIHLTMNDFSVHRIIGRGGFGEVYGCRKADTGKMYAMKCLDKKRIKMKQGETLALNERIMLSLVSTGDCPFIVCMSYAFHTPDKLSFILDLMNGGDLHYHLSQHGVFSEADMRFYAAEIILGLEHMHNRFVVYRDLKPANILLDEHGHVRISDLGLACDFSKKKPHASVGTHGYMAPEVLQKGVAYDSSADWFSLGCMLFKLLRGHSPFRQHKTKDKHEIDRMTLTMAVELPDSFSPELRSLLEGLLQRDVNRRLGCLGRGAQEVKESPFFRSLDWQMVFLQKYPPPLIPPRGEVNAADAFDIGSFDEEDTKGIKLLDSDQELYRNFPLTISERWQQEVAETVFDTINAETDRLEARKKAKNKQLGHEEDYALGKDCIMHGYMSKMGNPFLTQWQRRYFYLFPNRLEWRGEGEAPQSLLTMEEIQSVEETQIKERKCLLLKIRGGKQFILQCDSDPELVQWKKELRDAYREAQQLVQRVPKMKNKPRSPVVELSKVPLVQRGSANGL
Chain of Integrin beta-1 (Homo sapiens) + Integrin alpha-4 (Homo sapiens) (P05556 whole entry, looked up): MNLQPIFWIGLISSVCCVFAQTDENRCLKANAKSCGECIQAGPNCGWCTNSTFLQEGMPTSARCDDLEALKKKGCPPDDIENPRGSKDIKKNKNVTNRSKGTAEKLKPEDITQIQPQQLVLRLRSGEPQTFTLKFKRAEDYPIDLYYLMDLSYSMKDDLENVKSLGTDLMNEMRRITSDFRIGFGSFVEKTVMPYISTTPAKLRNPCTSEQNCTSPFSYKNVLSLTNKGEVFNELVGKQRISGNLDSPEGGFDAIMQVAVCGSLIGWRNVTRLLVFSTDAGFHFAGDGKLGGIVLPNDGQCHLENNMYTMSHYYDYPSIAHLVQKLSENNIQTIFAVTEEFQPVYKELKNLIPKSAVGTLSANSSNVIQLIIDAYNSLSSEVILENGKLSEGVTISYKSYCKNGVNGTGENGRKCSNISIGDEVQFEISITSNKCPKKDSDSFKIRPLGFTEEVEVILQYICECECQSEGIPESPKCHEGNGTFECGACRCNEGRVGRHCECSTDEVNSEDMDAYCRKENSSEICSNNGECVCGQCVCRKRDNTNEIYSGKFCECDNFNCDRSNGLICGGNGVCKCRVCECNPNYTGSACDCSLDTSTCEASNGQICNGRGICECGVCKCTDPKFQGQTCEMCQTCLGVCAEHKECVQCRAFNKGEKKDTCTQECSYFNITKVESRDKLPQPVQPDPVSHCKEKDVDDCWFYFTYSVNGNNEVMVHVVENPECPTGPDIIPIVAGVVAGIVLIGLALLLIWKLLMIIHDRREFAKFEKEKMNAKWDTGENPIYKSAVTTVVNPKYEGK
Chain of Integrin beta-1 (Homo sapiens) + Integrin alpha-4 (Homo sapiens) (P13612 whole entry, looked up): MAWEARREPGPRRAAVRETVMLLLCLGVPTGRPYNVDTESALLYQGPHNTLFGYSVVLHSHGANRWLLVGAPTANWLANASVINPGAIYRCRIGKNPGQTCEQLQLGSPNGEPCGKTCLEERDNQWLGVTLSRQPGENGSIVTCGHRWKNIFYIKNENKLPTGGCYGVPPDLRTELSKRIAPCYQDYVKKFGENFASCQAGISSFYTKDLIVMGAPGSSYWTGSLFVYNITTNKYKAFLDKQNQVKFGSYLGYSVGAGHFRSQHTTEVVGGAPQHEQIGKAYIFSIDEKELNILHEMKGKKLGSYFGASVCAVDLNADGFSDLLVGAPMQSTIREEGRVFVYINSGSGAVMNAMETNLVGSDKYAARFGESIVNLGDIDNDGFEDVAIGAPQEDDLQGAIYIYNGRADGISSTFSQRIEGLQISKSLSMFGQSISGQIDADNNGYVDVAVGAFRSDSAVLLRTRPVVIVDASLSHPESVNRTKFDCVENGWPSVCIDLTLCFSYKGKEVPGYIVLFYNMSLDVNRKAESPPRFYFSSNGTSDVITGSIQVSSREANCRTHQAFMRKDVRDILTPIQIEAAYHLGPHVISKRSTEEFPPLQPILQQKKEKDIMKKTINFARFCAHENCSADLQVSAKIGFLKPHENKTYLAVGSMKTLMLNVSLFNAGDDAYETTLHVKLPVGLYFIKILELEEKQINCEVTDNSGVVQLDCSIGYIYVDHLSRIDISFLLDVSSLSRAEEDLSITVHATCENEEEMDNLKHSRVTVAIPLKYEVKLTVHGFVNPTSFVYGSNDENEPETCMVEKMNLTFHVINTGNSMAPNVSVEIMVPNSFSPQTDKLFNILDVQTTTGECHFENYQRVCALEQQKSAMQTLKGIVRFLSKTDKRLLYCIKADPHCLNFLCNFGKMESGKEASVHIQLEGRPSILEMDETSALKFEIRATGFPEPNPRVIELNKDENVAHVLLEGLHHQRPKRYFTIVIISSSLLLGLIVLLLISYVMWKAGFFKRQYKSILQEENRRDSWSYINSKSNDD

As usually defined, the inhibition is the drop in the measured response relative to a control, in per cent. Consider `COc1cccc2c1C(=O)O/C2=C/c1ccc2c(c1)OCO2`, for which the percent of DMSO control GFP in [1] is 95.2% (inactive). For the same compound, the GFP response vs DMSO in experiment [2] is 103% (inactive); in experiment [4], 92.3% (inactive). In addition, in experiment [3], the percent response of DMSO control was 93% (inactive). In addition, in experiment [5], the GFP response, % of DMSO was 83.8% (inactive). In addition, the double positive events in experiment [6] was 64.2%. In addition, the vesicle binding response in experiment [6] was 177% (inactive). Also, the inhibition in experiment [7] was -3.04% (inactive); in [10], -5.67% (inactive); in experiment [14] it was 8% (inactive). Also, in experiment [8], the superoxide response (% of plate) was 106% (inactive). For the same compound, the aptamer binding inhibition in experiment [9] is 1% (inactive). Besides, the response in [11] was -7.76% (inactive). In addition, the binding (% of control) in experiment [12] is 99.8% (inactive). In [13], the efflux inhibition (fraction of control) was -0.35 (inactive). In addition, in [15], the differentiation response was -24.4% (inactive).

As for `COC(=O)C1=C(C)NC(C)=C(C(=O)OC)C1c1ccccc1[N+](=O)[O-]`, the percent of DMSO control GFP in experiment [1] was 102% (inactive). For the same compound, the GFP response vs DMSO is 104% (inactive) in [2] and 108% (inactive) in experiment [4]. Also, in [3], the percent response of DMSO control was 102% (inactive). In addition, the GFP response, % of DMSO in experiment [5] is 94.6% (inactive). In experiment [6], this compound came in with a double positive events of 53.9%. In [6], the vesicle binding response is 186% (inactive). Moreover, the inhibition in [7] was 5.36% (inactive); in experiment [10] it was 34.7% (inactive); in experiment [14], 12% (inactive). In experiment [8], the superoxide response (% of plate) was 93.7% (inactive). The aptamer binding inhibition in experiment [9] was -2% (inactive). Also, the response in [11] was -7.73% (inactive). For the same compound, in experiment [12], the binding (% of control) was 104% (inactive). For the same compound, in experiment [13], the efflux inhibition (fraction of control) is -0.39 (inactive). Also, the differentiation response in experiment [15] was -8.27% (inactive).

With `CC(C)NNC(=O)c1ccncc1`, the percent of DMSO control GFP in [1] is 100% (inactive). The GFP response vs DMSO in experiment [2] is 101% (inactive); in [4], 114% (inactive). Besides, in experiment [3], the percent response of DMSO control is 107% (inactive). In addition, the GFP response, % of DMSO in experiment [5] was 111% (inactive). The compound also displayed a double positive events in experiment [6] of 55.2%. For the same compound, in experiment [6], the vesicle binding response is 178% (inactive). The inhibition was -7.7% (inactive) in [7], -13.9% (inactive) in [10] and 3% (inactive) in experiment [14]. The superoxide response (% of plate) in [8] is 101% (inactive). Also, the aptamer binding inhibition in [9] was 2% (inactive). Besides, the response in experiment [11] was -0.37% (inactive). The binding (% of control) in [12] is 98.7% (inactive). Moreover, the efflux inhibition (fraction of control) in experiment [13] is 0.22 (inactive). In addition, the differentiation response in [15] is -26% (inactive).

For the compound `O=C1C=CC(=O)C(C2=C3C(=O)N(CCc4ccccc4)CC(=O)N3CCC2)=C1`, in experiment [1], the percent of DMSO control GFP is 106% (inactive). For the same compound, the values for the GFP response vs DMSO in [2] and in experiment [4] were 103% (inactive) and 94.3% (inactive), respectively. Further, in [3], the percent response of DMSO control was 102% (inactive). In experiment [5], the GFP response, % of DMSO was 104% (inactive). Further, in experiment [6], the double positive events is 42.5%. The vesicle binding response in experiment [6] was 92.7% (inactive). For the same compound, the inhibition in experiment [7] was -30.1% (inactive); in experiment [10], 12% (inactive); in experiment [14], 8% (inactive). The superoxide response (% of plate) in [8] was 115% (inactive). Further, the aptamer binding inhibition in experiment [9] was 3% (inactive). For the same compound, in experiment [11], the response was -0.59% (inactive). Besides, the binding (% of control) in experiment [12] was 101% (inactive). For the same compound, the efflux inhibition (fraction of control) in experiment [13] was -0.28 (inactive). For the same compound, the differentiation response in experiment [15] is -18% (inactive).

On to `COC(=O)c1cc(=O)c2ccc(OC)cc2o1`, for which the percent of DMSO control GFP in [1] is 99.1% (inactive). Besides, the GFP response vs DMSO in experiment [2] was 97.9% (inactive); in experiment [4], 100% (inactive). In experiment [3], the percent response of DMSO control is 111% (inactive). The GFP response, % of DMSO in experiment [5] is 90.9% (inactive). In experiment [6], the double positive events was found to be 52.9%. The vesicle binding response in [6] is 152% (inactive). For the same compound, the values for the inhibition in experiment [7], in experiment [10] and in experiment [14] were 17.5% (inactive), -3.93% (inactive) and 6% (inactive), respectively. The superoxide response (% of plate) in experiment [8] was 94.7% (inactive). For the same compound, the aptamer binding inhibition in [9] is 1% (inactive). For the same compound, the response in [11] is 37.7% (active). Moreover, the binding (% of control) in experiment [12] is 101% (inactive). Further, in [13], the efflux inhibition (fraction of control) was 0.03 (inactive). Moreover, in experiment [15], the differentiation response is -11.5% (inactive).
